TSG101-PTAP inh: qHTS Assay for Iinhibitors of HIV-1 Budding by Blocking the Interaction of PTAP/TSG101. Tumor susceptibility gene 101 protein (Homo sapiens), Q99816. Fluorescence polarization, FITC-PTAP peptide / Tsg101 binding. Potency, µM (top dose mostly 115 µM), most hits filed as inhibitors. 340,000 tested, under 10 active; active = well fitted inhibition curve with a large enough effect in the main read-out, with a control signal flat, not every such curve was filed as active; inconclusive = small, poorly fitted or top-dose-only effect, or effect the other way, or a change in a side signal; inactive = no such curve, though single readings can be large or run the other way
Target sequence (Q99816 whole entry, looked up): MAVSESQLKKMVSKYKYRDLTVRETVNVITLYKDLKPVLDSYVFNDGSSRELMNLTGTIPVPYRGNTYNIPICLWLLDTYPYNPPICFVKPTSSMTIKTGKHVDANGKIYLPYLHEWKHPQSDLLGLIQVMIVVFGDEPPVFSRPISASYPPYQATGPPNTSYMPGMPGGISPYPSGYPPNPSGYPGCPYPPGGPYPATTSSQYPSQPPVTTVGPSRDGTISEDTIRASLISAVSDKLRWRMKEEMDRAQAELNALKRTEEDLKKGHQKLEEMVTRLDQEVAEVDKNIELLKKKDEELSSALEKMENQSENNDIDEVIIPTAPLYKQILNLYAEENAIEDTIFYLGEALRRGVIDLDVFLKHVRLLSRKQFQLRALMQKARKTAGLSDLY
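Compounds were pin-transferred onto Tsg101 binding domain (10 uM final) in HEPES pH 7.5 buffer, then FITC-PTAP peptide was added at 50 nM final. After 20 min at RT, polarization reported peptide displacement across a qHTS concentration series.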
KB-3-1 cytotox: qHTS assay for MDR1-selective chemotherapeutics: Primary screen using the parental adenocarcinoma cell KB-3-1; Potency, µM (series often up to 46.1 µM), most hits filed as cytotoxic; KB-3-1 viability, CellTiter-Glo ATP luminescence, 72 h; 400,000 compounds, 1.4% hits; AID 1347075, 2019; also: nearly all actives have a fitted effect of over 60% in size
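Using CellTiter-Glo luminescence, growth of non-resistant KB-3-1 adenocarcinoma cells is assessed 72 h after pin-tool compound addition at 37 °C. Normalized responses across the concentration series yield fitted curves.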
SW480 rereplic: A quantitative high throughput screen for small molecules that induce DNA re-replication in SW480 colon adenocarcinoma cells. Potency, µM (highest dose often 46.1 µM), most hits filed as activators. SW480 DNA re-replication, Hoechst DNA content imaging, 48 h. 340,000 compounds, 1.8% hits; also: nearly all actives have a fitted effect of over 55% in size
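Image-based DNA-content assay: after two days of treatment, nuclei were labelled with the DNA dye Hoechst and imaged, and hits were compounds raising the count of nuclei showing high fluorescence intensity.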
KB-V1 MDR tox: qHTS assay for MDR1-selective chemotherapeutics: Primary screen using the drug-selected MDR subline cells KB-V1 | KB-V1 MDR cells viability, CellTiter-Glo, 72 h | Potency, µM (doses to about 46.1 µM), actives largely listed as cytotoxic | 400,000 compounds, 3.4% hits | AID 1347076, 2019; also: nearly all actives have a fitted effect of over 60% in size
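KB-V1, DMEM (no phenol red) + 10% FBS; cpd pin-transferred, titration series; 72 h, 37 degrees C; CellTiter-Glo, luminescence. Data normalized, curve-fit.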
PINK1 modulator: A Quantitative High throughput Screen to Identify Chemical Modulators of PINK1 Expression; AID 624263, 2012; PINK1 immunofluorescence, high-content cytometry, 24 h; Potency, µM (top dose mostly 76.6 µM), usual class: activators; 410,000 compounds, 0.2% hits; active = well fitted activation curve with a large enough effect; inconclusive = small, poorly fitted or top-dose-only effect; cell line not stated here; also: nearly all actives have a fitted effect of over 65% in size
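A stable cell line was treated with compounds at 5 concentrations for 24 hours, with CCCP as control. PINK1 levels and mitochondrial localization were measured by immunofluorescence with mitochondrial, cell and nuclear markers after fixation, read by laser-scanning cytometry.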
MCF10A rereplic: A quantitative high throughput screen for small molecules that induce DNA re-replication in MCF 10a normal breast cells; AID 624296, 2012; 350,000 compounds, 2.9% hits; MCF 10A DNA re-replication, Hoechst nuclear intensity, 48 h; Potency, µM (series often up to 46.1 µM), actives largely listed as activators; also: nearly all actives have a fitted effect of over 50% in size
A number is an active result; - = inactive; ? = inconclusive; . = not tested or not shown; ! = repeats disagree; [ ] = dose if it differs, or a comment. The list is not random: actives were taken first. Their share in the collection is about 6.8%. Unless noted, calls follow the shape of the dose curve; as a rule, active = well fitted curve in the direction sought with a large enough effect; inconclusive = small, poorly fitted or top-dose-only effect, or another doubt; inactive = no such curve, though single readings can be large; an effect the other way counts as inactive or inconclusive.

SMILES | TSG101-PTAP inh | KB-3-1 cytotox | SW480 rereplic | KB-V1 MDR tox | PINK1 modulator | MCF10A rereplic
Cc1nn(CC(=O)Nc2cc(S(=O)(=O)N(C)C)ccc2Cl)c(C)c1[N+](=O)[O-] | - | - | - | 20.6µM | - | -
Cc1ccc(C(=O)Nc2cc3ccccc3oc2=O)cc1 | - | 3.3µM | 2.9µM | 4.1µM | - | 18µM
COC(=O)c1cc(S(=O)(=O)N2CCN(c3ccc(OC)cc3)CC2)c[nH]1 | . | . | . | . | - | .
COc1cc(Nc2ccc(S(=O)(=O)N3CCN(C)CC3)cc2[N+](=O)[O-])cc(OC)c1 | - | - | 3.26µM | - | - | -
O=c1cnc2ccccc2n1Cc1ccc(Br)cc1 | - | - | - | ? | - | -
COc1ccc(OC)c(C2C(C#N)=C(N)Oc3cc(N)ccc32)c1 (stereo not given) | - | ? | ? | ? | - | -[0.0737 µM]
COc1ccc(C(=O)NC(=S)NNC(=O)c2ccc(NC(=O)C(C)C)cc2)cc1 | - | ? | - | 2.6µM | - | ?
CCCCCCCN(C(=O)CCl)c1ccccc1C | - | - | 7.3µM | - | - | -
Cc1oc(-c2cccc(Cl)c2)nc1CN1CCCC(C(=O)NC(C)c2ccc3c(c2)OCCO3)C1 (stereo not given) | - | ? | ? | 26µM | - | ?
COc1ccc(NC(=O)Cn2c(=O)oc3cc(S(=O)(=O)NC4CCCC4)ccc32)cc1OC | . | - | . | - | - | .
O=C(c1cc(C(=O)NCCc2ccccc2)c(=O)n(CCc2ccccc2)c1)c1cc(Cl)ccc1O | - | ? | - | 2.31µM | ? | -
O=C(NCc1ccccc1)C1CCN(S(=O)(=O)c2ccc3c(c2)CCCN3C(=O)C2CCC2)CC1 | . | - | . | - | - | .
COc1ccc(Nc2ccc(S(=O)(=O)N3CCCCCC3)cc2[N+](=O)[O-])cc1 | - | ? | - | 2.91µM | - | -
CC(O)(CS(=O)(=O)Cc1ccccc1)C(=O)Nc1cccc(C(F)(F)F)c1 (stereo not given) | - | - | - | 14.6µM | - | -
CNC(=S)N/N=C/c1cc(Br)cc(Br)c1O | - | - | . | - | - | 7.31µM
C1=C(c2ccc3c(c2)CN(Cc2cccn2-c2ncccn2)CCO3)Cc2ccccc21 | . | . | . | . | - | .
CC1CN(c2nc3ccccc3cc2-c2ccccc2)CC(C)O1 (stereo not given) | - | - | - | - | - | 21µM
COc1ccc(Cn2ccc3nc(C)c(C(=O)Nc4cc(OC)c(OC)c(OC)c4)cc3c2=O)cc1 | . | - | . | - | - | .
Cc1nc2c(C(=O)NCc3ccccc3Cl)cnn2c(C)c1Cc1c(F)cccc1Cl | . | - | . | - | - | .
COc1ccccc1-n1c(N)c(C(=O)NCC2CCCO2)c2nc3ccccc3nc21 (stereo not given) | - | - | 11µM | - | - | ?
COC(=O)C(Nc1ccccc1Cl)(c1cc(C)c(O)c(C)c1)C(F)(F)F (stereo not given) | - | ? | - | 8.2µM | - | ?
CCn1c(/C=C/c2c(C)n(CC)c3ccccc23)nc2ccccc2c1=O | - | - | - | 1.6µM | 18µM | ?
CSc1ccccc1NC(=O)CN(C)C(=O)c1c(C)nn(Cc2ccccc2)c1C | - | - | - | 21µM | - | -
COc1cc(-c2n[nH]c(=S)n2-c2ccccc2C(F)(F)F)cc(OC)c1OC | - | - | - | - | - | -
Cc1cc(N2C(=O)C(O)=C(C(=O)c3cc4ccccc4o3)C2c2cccs2)no1 (stereo not given) | - | - | - | - | - | -
SMILES | TSG101-PTAP inh | KB-3-1 cytotox | SW480 rereplic | KB-V1 MDR tox | PINK1 modulator | MCF10A rereplic
CN(CC(=O)Nc1ccc(F)c(F)c1F)C(=O)CC1CCCCC1 | - | - | - | 15µM | - | -
CCOC(=O)c1ccc(NC(=O)C2Cc3ccccc3CN2S(=O)(=O)c2ccc(Cl)cc2)cc1 (stereo not given) | . | . | . | . | - | .
COc1cc(C2=NOC(C(=O)NCc3ccc(F)cc3)C2)cc(OC)c1OC (stereo not given) | - | 1.5µM | 0.73µM | 1.5µM | - | 3.3µM
COc1cc(NC(=O)c2cc(-c3cccc(OC)c3)n[nH]2)cc(OC)c1 | . | - | . | - | - | .
CCOC(=O)c1cccc(NC(=O)N2CC(CC)Sc3ccccc32)c1 (stereo not given) | . | - | . | - | - | .
O=C(O)c1ccc(Sc2nnnn2-c2ccccc2)c([N+](=O)[O-])c1 | - | - | - | - | - | -
O=c1[nH]c(SCc2ccc(Cl)cc2)nc2ccccc12 | - | ? | - | - | - | -
COc1ccc(OC)c2sc(NC(=O)CCS(=O)(=O)c3ccccc3)nc12 | - | ? | - | - | - | 21µM
Cc1ccc(S(=O)(=O)c2c(N)n(Cc3ccco3)c3nc4ccccc4nc23)cc1C | - | ? | ? | 23µM | - | 15µM
O=C1CCCC2=C1C(c1ccc(Cl)cc1)C1C(=O)c3ccccc3C1=N2 (stereo not given) | - | - | 15µM | - | - | 13µM
COc1ccccc1[C@@H]1C(c2cccc(C)c2)=NN(c2ccccc2)[C@H]1C(=O)N1CCOC1=O | - | - | 15µM | - | - | ?
Cc1ccc(NC(=O)COc2ccc3oc4c(c3c2)CCCC4)cc1C | . | - | . | - | - | .
CCn1cc(S(=O)(=O)c2cc(C)cc(C)c2)c(=O)c2cc(F)c(N3CCC(C)CC3)cc21 | . | . | . | . | - | .
CCN1C(=O)C(Cc2nc3ccccc3c(=O)n2-c2ccccc2)c2ccccc21 (stereo not given) | - | - | - | 4.1µM | - | -
Cc1ccc(Cn2c(C(=O)O)c(CNCc3ccc(OC(C)C)cc3)c3ccc(C)cc32)cc1 | . | ? | . | - | - | .
Cc1noc(C)c1C(=O)OCC(=O)c1c[nH]c2ccccc12 | - | - | - | - | - | -
Cc1ccc(Cn2cc(CCC(=O)NCc3ccccc3F)c3ccccc32)cc1 | . | . | . | . | - | .
COc1cccc(CNC(=O)c2oc3ccc4c(c3c2C)C(=O)CC(C)(C)O4)c1OC | . | . | . | . | - | .
CC(C)NC(=O)[C@@H]1C[C@@H](Sc2ccccn2)CN1C1CCN(C)CC1 | . | . | . | . | - | .
COc1ccc(/C=C(/NC(=O)c2ccccc2)c2nc3ccc(Cl)cc3[nH]2)cc1OC | - | ? | - | 12µM | - | ?
Cc1noc(C)c1C(=O)N1CCC[C@@]2(CCN(C(=O)Nc3cccc(C#N)c3)C2)C1 | . | . | . | . | - | .
CCOc1ccc(CNCc2c(C(=O)O)c(C)n(Cc3ccc(F)cc3Cl)c2C)cc1 | . | - | . | - | - | .
CC12CCC(C[N+](C)(CCC[N+](C)(C)C)C1)C2(C)C (stereo not given) | . | . | - | . | . | -
N#CCC1c2ccccc2CCN1C(=O)Nc1cccc(Cl)c1 (stereo not given) | - | - | - | 16µM | - | -
O=NN(CCc1ccncc1)c1ccc(OCc2ccccc2)cc1 | - | - | - | 3.3µM | - | ?
